The values that follow come from PubChem BioAssay AID602476 (National Center for Advancing Translational Sciences (NCATS), 2012).

Results filed as inconclusive are left out. The source made the active and inactive calls. The call rests on the fitted dose curve; in most records, active means well fitted activation curve with a large enough effect; inconclusive means small, poorly fitted or top-dose-only effect; inactive means flat fitted curve, though single readings scatter.

The nature of the assay: FLuc inhibitory activity for the follow-up compounds in a cell-based translational read-through assay. Particulars: GripTite 293 FLucUGA read-through, luminescence, 48 h; series mostly up to 38.3 µM; activation (read-through/stabilization): at the top concentration. The source says: NCGC Assay Overview: Firefly (Photinus pyralis) luciferase is one of the most commonly used transcriptional reporters. It is considered one of the more dynamically responsive reporters - that is, responsive to changes in reporter transcription - as it requires no post-translational modifications and is enzymatically active directly after protein synthesis (Wood, 1998). With no endogenous expression in mammalian cells and without the requirement of external excitation, it offers very little background signal, thus generally providing excellent signal to background for most assays. Previous profiling work to determine the prevalence of compounds that affect FLuc enzymatic activity (PubChem AID 411) identified that ~3% of the MLSMR library (then at ~72K) inhibited FLuc (Auld et al., 2008). […] Of the compounds identified in this profile that inhibited FLuc, 151 compounds were selected for further analysis, in an effort to better understand their mode of inhibiting FLuc. The assay described here was to determine the activity of the compounds in a cell-based firefly luciferase reporter gene assay originally designed to identify compounds that enchanced translational read-through of a FLuc cDNA that contained a premature stop codon (Auld et al., 2009; Auld et al., 2010). Compounds that enhance translational read-through or compounds that stabilize FLuc intracellularly are identified as active compounds in the assay.
NCGC Assay Protocol Summary: Reagents: Transient transfection of FlucUGA construct: TransFast Transfection Reagent (Promega #E2431); FLucUGA construct (refer to Auld et al., 2009) #GripTite 293 MSR Cell Line (Invitrogen #R795-07) #Complete growth media: DMEM (Invitrogen #11965), 10% HIFBS, 0.1mM MEM NEAA, 5mL/L pen-strep (of 5000U/mL stock), 600ug/mL Geneticin #Assay media: DMEM without phenol red (Invitrogen #21063), 5% charcoal-stripped HIFBS (Hyclone #SH30071.03), 0.1mM MEM NEAA In-house detection reagent: 300mM Tris-HCl, 300mM Trizma base, 300mM MgCl, 1% Triton-X100, 5mM DTT, 500uM Coenzyme A trilithium salt (Sigma #C3019),450uM ATP (Sigma #A7699), 1mM D-luciferin sodium salt monohydrate (Biosynth #L8240) Control compounds used were two known firefly luciferase inhibitors (3-(5-(3-chlorophenyl)-1,2,4-oxadiazol-3-yl)benzoic acid and 5-(2-fluorophenyl)-3-phenyl-1,2,4-oxadiazole), and DMSO. Assay Summary: Transient transfection of FlucUGA construct: Day 1: GripTite cells were plated in T175 flasks at a density of 1.75 x 10^7 cells/T175 flask in complete growth media without Geneticin and allowed to grow ON in a 37 degrees Celsius incubator. Day 2: Cells in T175 flask were transfected - with 10ug of DNA and 30uL Transfast in 12mL complete growth media without serum and without Geneticin for 4 hours at 37 degrees Celsius. After incubation, cells were trypsinized, spun down, and resuspended to a concentration of 3.3 x 10^5 cells/mL in assay media. 6uL of cells in assay buffer were dispensed at 2000cells/well (3.3 x 10^5 cells/mL) into Greiner solid-white TC-treated 1536-well plates using a Multidrop Combi (Thermo Fisher Scientific). Plates were incubated for one hour at 37 degree Celsius, 95% humidity, 5% CO2. These assay plates were then treated with 23nL of compound or DMSO using a Kalypsys pin tool, which allows for delivery of a 12-point titration of each compound to the assay plate, with a final compound concentration ranging from approximately ~38uM to 0.2nM. Assay plates were then incubated for 48 hours. After incubation, plates were washed three times with DPBS (7uL/well). After the third wash, 6uL of DPBS was added to each well. 3uL of 3X luciferase detection reagent was then added to each well using a flying reagent dispenser (FRD). After a 15 minute incubation to allow for cell lysis, luciferase activity was measured using a ViewLux CCD imager (PerkinElmer), with an average exposure time of 2-12 seconds.
For the molecule `O=C(Nc1ccccc1C(=O)O)c1cc(S(=O)(=O)Nc2cccc(F)c2)ccc1Cl`, the “activation (read-through/stabilization)” value was -1.78% (inactive).
Consider `C/C(=N\NC(=O)c1ccccc1NC(=O)c1ccc(Cl)cc1)c1ccncc1`, for which the Potency is 0.283 µM (active).
Regarding `O=C(Nc1ccccc1-c1nc2ccccc2s1)c1cccnc1`, the “activation (read-through/stabilization)” value was 6.24% (inactive).
On the same count and under the same terms, for `O=C(Nc1ccccc1C(=O)O)c1cc(S(=O)(=O)NCc2ccccc2)ccc1Cl` the value was -0.131% (inactive); for `COc1ccccc1C(=O)Nc1ccc(C(=O)O)cc1`, 3.15% (inactive).
With `CCCC(=O)Nc1nc2ccc(OCC)cc2s1`, the Potency is 12.6 µM (active).
For the molecule `COc1ccc(NS(=O)(=O)c2cccc(C(=O)Nc3ccccc3C(=O)O)c2)cc1`, the “activation (read-through/stabilization)” value was 10.6% (inactive).
As for `O=C(COC(=O)c1ccccc1[N+](=O)[O-])c1ccc2c(c1)OCO2`, the “activation (read-through/stabilization)” value is 6.01% (inactive).
Turning to `Nc1ccc(-c2nc3ccc(N)cc3s2)cc1`, the Potency was 15.9 µM (active).
With `COc1ccc2nc(NC(=O)c3cccc(S(=O)(=O)N4CCOCC4)c3)sc2c1`, the “activation (read-through/stabilization)” value was 3.78% (inactive).
Same read-out and setting: under `O=C(Cc1ccccc1)Nc1ccc(C(=O)Nc2ccccc2C(=O)O)cc1` stands 3.92% (inactive); under `Cc1ccc(S(=O)(=O)N2CCN(C(=O)c3ccccc3-c3nc4ccccc4s3)CC2)c(C)c1`, 14.9% (inactive).
Turning to `Cc1ccc(C(=O)Nc2cccc(C(=O)O)c2)cc1S(=O)(=O)N1CCCCC1`, the Potency is 0.895 µM (active).
Same read-out and setting: under `Cc1ccc(C(=O)Nc2cccc(C(=O)O)c2)cc1` stands 4.49 µM (active).
`COc1ccc2nc(NC(=O)CCc3nc(-c4ccccc4F)no3)sc2c1`: the “activation (read-through/stabilization)” value was 2.69% (inactive).
Turning to `O=C(O)c1cccc(NC(=O)c2ccccc2NC(=O)c2ccco2)c1`, the “activation (read-through/stabilization)” value was 3.39% (inactive).
Take `Nc1ccc(-c2nc3cc(N)ccc3s2)cc1`: the Potency is 14.2 µM (active).
As for `COc1ccc2nc(NC(=O)CCc3ccc(OC)c(OC)c3)sc2c1`, the “activation (read-through/stabilization)” value is 1.32% (inactive).
Same read-out and setting: for `O=C(Nc1ccccc1C(=O)O)c1cccc(NC(=O)c2ccccc2Cl)c1` the value was 6.67% (inactive).
In the case of `Cc1ccc(C(=O)O/N=C(\N)c2ccccn2)cc1`, the Potency was 3.56 µM (active).
Consider `CCOc1ccc2nc(NC(=O)c3cc([N+](=O)[O-])ccc3N3CCOCC3)sc2c1`, for which the “activation (read-through/stabilization)” value was -7.54% (inactive).
`Cc1ccc(C(=O)Nc2ccccc2C(=O)O)cc1S(=O)(=O)N1CCCCCC1`: the Potency was 14.2 µM (active).
As for `COc1ccc2nc(NC(=O)c3ccccc3C(=O)O)sc2c1`, the “activation (read-through/stabilization)” value is 1.21% (inactive).
Consider `Nc1ccc(-c2nc3ccc(C(=O)O)cc3s2)cc1`, for which the Potency was 0.283 µM (active).
In the case of `COc1ccc(-c2cccc(C(=O)Nc3cccc(C(=O)O)c3)c2)cc1`, the Potency is 11.3 µM (active).
Consider `O=C(O)c1cccc(NC(=O)c2cccc(NC(=O)C3CCCO3)c2)c1` (stereo not given), for which the “activation (read-through/stabilization)” value is 6.33% (inactive).
The same measure, in the same setting: under `Cc1ccc(C(=O)Nc2ccc(C(=O)O)cc2)cc1S(=O)(=O)Nc1ccccc1` stands -7.51% (inactive); under `O=C(O)c1cccc(NC(=O)c2cccc(S(=O)(=O)N3CCc4ccccc43)c2)c1`, 27.6% (inactive); under `O=C(Cc1ccccc1)Nc1ccccc1C(=O)Nc1ccc(C(=O)O)cc1`, 2.61% (inactive).
As for `CCOc1ccc2nc(NC(=O)c3ccoc3C)sc2c1`, the Potency was 1.79 µM (active).
Same read-out and setting: for `COc1cccc(-c2nc3ccccc3s2)c1` the value was 1.26 µM (active).
Turning to `Nc1ccc(C(=O)Nc2ccccc2C(=O)O)cc1`, the “activation (read-through/stabilization)” value is 18.7% (inactive).
The same measure, in the same setting: for `O=C(O)c1ccc(NC(=O)c2cccc(C(=O)Nc3ccc(C(=O)O)cc3)c2)cc1` the value was 2.68% (inactive); for `O=C(Nc1ccc(Cl)cc1-c1nc2ccccc2s1)c1ccco1`, 3.02% (inactive).
Regarding `COc1ccc(C(=O)Nc2ccccc2-c2nc3ccccc3s2)c(OC)c1`, the “activation (read-through/stabilization)” value is -4.03% (inactive).
For the molecule `Nc1ccccc1C(=O)Nc1cccc(C(=O)O)c1`, the Potency is 28.3 µM (active).
As for `COc1cc(C(=O)Nc2cc(C)c(O)c(-c3nc4ccccc4s3)c2)cc(OC)c1OC`, the “activation (read-through/stabilization)” value is 6.27% (inactive).
On the same count and under the same terms, for `CC(C)c1ccc(C(=O)Nc2ccc(-c3nc4ccccc4s3)c(Cl)c2)cc1` the value was -5.34% (inactive).
On to `CN=c1scc(-c2ccccc2F)n1/N=C/c1ccc[nH]1`, for which the Potency was 0.0504 µM (active).
With `CN(C)S(=O)(=O)c1ccc(C(=O)Nc2cccc(C(=O)O)c2)cc1`, the “activation (read-through/stabilization)” value is 16.7% (inactive).
